# Data: PubChem BioAssay (NCI)
# The panel holds about 79,000 compounds, 15% with a hit somewhere; the sample as a whole holds those more often. Unmarked numbers belong to inactive results. Calls of active or inactive are those of the source. Rule as the data show it: active = growth inhibition above about 70%; inactive = the rest. Where a SMILES comes first, the peptide text is derived from it. The star is where a group is joined. Cbz = O=C(OCc1ccccc1)*
# Columns and labels:
# [1] = NCI Yeast Anticancer Drug Screen. Data for the rad50 strain (AID 155);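 also: 0% = growth of vehicle-only cultures of the same strain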; settings: S. cerevisiae rad50 strain growth inhibition; at 50.0 µM; hits give high values
# Summary of the method: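 Cells are treated with compound, grown, and their growth is then scored against vehicle-only cultures of the same repair-deficient yeast strain.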
# [2] = NCI Yeast Anticancer Drug Screen. Data for the mec2-1 strain (AID 157); settings: S. cerevisiae mec2-1 strain, at 50.0 µM, hits give high values
# Summary of the method: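 Strain: mec2-1 (DNA repair/cell cycle alteration). Compound exposure, then growth measured; inhibition expressed relative to vehicle.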
# [3] = NCI Yeast Anticancer Drug Screen. Data for the sgs1 mgt1 strain (AID 161);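 also: 0% = growth of cultures given vehicle only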; settings: S. cerevisiae sgs1 mgt1 strain, at 50.0 µM, hits give high values
# Summary of the method: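 Genetically altered yeast, compound exposure, growth inhibition relative to vehicle.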
# [4] = NCI Yeast Anticancer Drug Screen. Data for the cln2 rad14 strain (AID 165);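 also: 0% = growth equal to vehicle treated cultures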; settings: S. cerevisiae cln2 rad14 strain, at 50.0 µM, hits give high values
# Summary of the method: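 Compounds are applied to the cln2 rad14 yeast strain, and growth is then compared with that of vehicle-treated cultures to give inhibition.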
# [5] = NCI Yeast Anticancer Drug Screen. Data for the bub3 strain (AID 167); settings: S. cerevisiae bub3 mutant strain, at 50.0 µM, hits give high values
# Summary of the method: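 Part of a panel of yeast mutants defective in DNA damage repair or cell cycle regulation. Each strain is grown with compound, and inhibition is calculated relative to solvent-treated cultures.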
# [6] = NCI Yeast Anticancer Drug Screen. Data for the mlh1 rad18 strain (AID 175); settings: S. cerevisiae mlh1 rad18 strain growth inhibition; at 50.0 µM; hits give high values
# Summary of the method: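 Read-out is yeast growth inhibition, calculated against vehicle-only controls. The compound was applied to a strain engineered with DNA damage repair alterations.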
SMILES,growth inhibition [1],growth inhibition [2],growth inhibition [3],growth inhibition [4],growth inhibition [5],growth inhibition [6]
CCOC(=O)c1c(N)sc2c1C(C(=O)OCC)CC2 (stereo not given),-8.95%,7.1%,-8.05%,-0.8%,14.8%,19.9%
CS(=O)(=O)Nc1ccc2ccccc2c1,-33.8%,18.8%,-22.5%,5.1%,-3.05%,-3.7%
O=C(O)C(CO)NC(=O)C1CCCN1C(=O)OCc1ccccc1 (stereo not drawn) (Cbz-Pro-Ser-OH; configuration not given here),-1.95%,-17.8%,-5.7%,-1%,-4.75%,-18%
Cc1cc2c(s1)C(=O)c1sccc1C2=O,89.7% (active),90.8% (active),89.8% (active),91.5% (active),87.2% (active),89% (active)
CC(=O)/C(=C/c1ccco1)CC(=O)O,-15.1%,-22.1%,-12.9%,4.05%,-18.4%,-5%
O=c1cnn2c(n1)sc1ccc3ccccc3c12,-11.8%,-0.9%,-15.4%,0.65%,26.5%,40.4%
CCc1c(C)c(C#N)c(=S)n(C2OC(COC(C)=O)C(OC(C)=O)C(OC(C)=O)C2OC(C)=O)c1-c1ccccc1 (stereo not given),2.55%,13.1%,37.6%,8.25%,11.1%,13.6%
Cc1cc2c(c(C(=O)NCC(=O)N[C@@H](C)C(=O)OCc3ccccc3)c1)Oc1c(cc(C)cc1C(=O)NCC(=O)N[C@@H](C)C(=O)OCc1ccccc1)S2,26.4%,16.8%,23.8%,33%,19.6%,33.2%
Cc1cc2c(C)nn(Cc3ccc(Cl)cc3Cl)c2c(C#N)c1C,18.2%,-14.8%,24.9%,20.1%,5.8%,31.6%
COc1ccc(/C=C2/SC(=Nc3ccccc3)N(NC(=O)Cc3ccccc3)C2=O)c(OC)c1,-17.9%,-19.3%,7.45%,-12.8%,-1.85%,1.9%
CC(/C=N/N(C)C1=NCCCCN1)=N/N(C)C1=NCCCCN1,23.9%,12.7%,18.5%,-21.6%,-2.5%,29.4%
COC(=O)C1=C(C)N(NC(=O)c2ccccc2)C2(O)CCCC(=O)C12C (stereo not given),20.2%,2.2%,17.8%,-29.6%,-6.05%,23.9%
CCc1cc(Cc2cc(Cl)c(NC(=O)C(=O)C3NC(=O)NC3=O)c(CC)c2)cc(Cl)c1NC(=O)C(=O)C1NC(=O)NC1=O (stereo not given),6.5%,5.2%,4.25%,15.9%,2.8%,8.65%
C(#CC(Sc1ccccc1)=C(Sc1ccccc1)Sc1ccccc1)Sc1ccccc1,3.1%,2.15%,-21.9%,-32.3%,5.6%,-6.25%
Cn1c(=O)n(C2OC(CO)C(O)C2O)c2ncnc(N)c21 (stereo not given),8.9%,0.55%,-5.8%,-43.1%,-2.9%,4.65%
CC(C)NC(=O)CCSCCC(=O)NC(C)C,3.6%,-10.7%,-3.75%,-6.8%,-17.9%,10.1%
S=C1N(/N=C/c2c3ccccc3cc3ccccc23)C(=Nc2ccccc2)C(=Nc2ccccc2)N1c1ccccc1,16.9%,-4.55%,-6.35%,24.9%,16.6%,-7.55%
CCC(=O)Nc1cc(C)ccc1Cl,-3.95%,-7.9%,3.2%,-52.9%,5.9%,-0.6%
CCOC(=O)c1cnc2ccc(OC)cc2c1,0.7%,0.7%,-6.35%,-76.6%,35.5%,18.3%
CN(CC(=O)c1ccc(Cl)cc1)Cc1ccccc1,-1.45%,-8.8%,3.4%,-25.3%,0.9%,-3.5%

SMILES,growth inhibition [1],growth inhibition [2],growth inhibition [3],growth inhibition [4],growth inhibition [5],growth inhibition [6]
Cc1cc(C)c2c(c1)CSCc1cc(C)cc(C)c1-2,15.7%,-2.65%,19.1%,10%,1.05%,16.1%
O=C1OC2(OC2c2ccccc2)c2ccccc21 (stereo not given),0.25%,-8.95%,-37.2%,-15.2%,-29.8%,-22.1%
O=C(NC1C2CC3CC(C2)CC1C3)c1ccncn1 (stereo not given),25.1%,4.75%,17.8%,38%,13.2%,26.2%
CCNC(=O)NS(=O)(=O)c1ccc(Sc2ccc(C)cc2)nc1,-11.2%,-7.3%,-1.1%,-20.5%,7.2%,0.7%
O=C(Oc1c(Br)cc(Br)cc1C(=O)Oc1ccccc1)C(=O)Oc1c(Br)cc(Br)cc1C(=O)Oc1ccccc1,52.7%,23.9%,19.9%,28.8%,51.2%,32.6%
O=C1NC(=O)C(c2ccco2)N1 (stereo not given),3.7%,-1.55%,-12.2%,4.8%,-16.7%,8.2%
O=C1Oc2ccccc2CC1C(=O)c1ccc(Cl)cc1 (stereo not given),-7.75%,-0.25%,8.95%,-61.1%,-21.4%,7.75%
OCCCNCc1ccccc1,-36.8%,-23.4%,-20.1%,-32.4%,-32.9%,-21.1%
CCC(C)c1cnc(CC(C)C)c(=O)[nH]1 (stereo not given),8.9%,-44.2%,17.2%,4.85%,-9.6%,0.85%
COc1ccc(NC(N)=O)cc1,12.2%,-16.4%,0.05%,-1.25%,-6.35%,10.4%
CC1(C)OCC(C2OC3OC(C)(C)OC3C2O)O1 (stereo not given),4%,15.2%,10.5%,-15.8%,11.7%,7.9%
O=[n+]1c2c(n([O-])c3cc(Cl)c(Cl)cc31)CCC2,25.4%,-2.4%,22.9%,5.05%,4%,28.4%
CC(=NNC(=S)Nc1ccc(C)cc1)c1cccc(C(C)=NNC(=S)Nc2ccc(C)cc2)n1,35.5%,14.1%,36.8%,17.4%,12.4%,23.8%
Cc1cc(Cc2cc(Cc3cc(C)cc(C(C)(C)C)c3O)c(C)cc2C)c(O)c(C(C)(C)C)c1,50.4%,18.4%,13.3%,-1.75%,-23.4%,38.5%
COc1ccc(/C=C2\N=C(NN)N=C2Cl)cc1,-8.2%,-30.9%,4.55%,23.4%,-0.35%,-13.3%
NC(Cc1cccc([N+](=O)[O-])c1)C(=O)O (stereo not given),-57.8%,-29.5%,-35.2%,-48.3%,13.3%,-3.8%
CC(=O)/C(=C/n1c(=S)sc2ccccc21)C(=O)Nc1ccccc1C,-3.75%,0.9%,54.4%,15.9%,9.2%,41.6%
CC(=O)Nc1cc2c(cc1[N+](=O)[O-])-c1ccc([N+](=O)[O-])cc1C2=O,3.9%,4.4%,5.8%,3.2%,13%,-9.8%
Cc1n(Cc2ccccc2)nc2sc(N)n[n+]12,-32%,-9.45%,-56.3%,-0.55%,-4.65%,-6.95%
CNC(=O)n1c(N)nc(-c2ccccc2)c1-c1ccccc1,14.3%,4.55%,18.4%,1.7%,-22.1%,-46.9%
